# Anthrax LF prot – inhibitors of Bacillus anthracis lethal factor protease | P15917 | multiplex microsphere protease cleavage assay, LF | inhibition, % at 10 µM | actives 0.12% (n = 360,000) | AID 588501; also: plate controls were buffer without enzyme for full effect and enzyme alone for no effect
# BoNT-F LC inh – inhibitors of Botulinum neurotoxin F light chain protease | Multiplex microsphere protease cleavage assay, flow cytometry | AID 588497 | actives 0.22% (n = 360,000) | inhibition, % at 10 µM; in the data active = inhibition above about 35%, passing the limit was not always enough; inconclusive = no clear call, values can overlap the other calls; also: plate controls were buffer without enzyme for full effect and enzyme alone for no effect
# BoNT-A LC inh2 – BoNT A light chain protease inhibition | inhibition, % at 10 µM | AID 588499 | multiplex microsphere protease substrate cleavage, flow cytometry | actives 0.17% (n = 360,000); also: plate controls were buffer without enzyme for full effect and enzyme alone for no effect
# TcdB GH inh – inhibitors of Clostridioides difficile toxin B glycohydrolase; P18177; TcdB glycohydrolase enzymatic assay, plate reader; inhibition, % at 9.99 µM; actives 0.24% (n = 350,000); in the data active = inhibition above about 10%
# Target sequence (P18177 whole entry, looked up): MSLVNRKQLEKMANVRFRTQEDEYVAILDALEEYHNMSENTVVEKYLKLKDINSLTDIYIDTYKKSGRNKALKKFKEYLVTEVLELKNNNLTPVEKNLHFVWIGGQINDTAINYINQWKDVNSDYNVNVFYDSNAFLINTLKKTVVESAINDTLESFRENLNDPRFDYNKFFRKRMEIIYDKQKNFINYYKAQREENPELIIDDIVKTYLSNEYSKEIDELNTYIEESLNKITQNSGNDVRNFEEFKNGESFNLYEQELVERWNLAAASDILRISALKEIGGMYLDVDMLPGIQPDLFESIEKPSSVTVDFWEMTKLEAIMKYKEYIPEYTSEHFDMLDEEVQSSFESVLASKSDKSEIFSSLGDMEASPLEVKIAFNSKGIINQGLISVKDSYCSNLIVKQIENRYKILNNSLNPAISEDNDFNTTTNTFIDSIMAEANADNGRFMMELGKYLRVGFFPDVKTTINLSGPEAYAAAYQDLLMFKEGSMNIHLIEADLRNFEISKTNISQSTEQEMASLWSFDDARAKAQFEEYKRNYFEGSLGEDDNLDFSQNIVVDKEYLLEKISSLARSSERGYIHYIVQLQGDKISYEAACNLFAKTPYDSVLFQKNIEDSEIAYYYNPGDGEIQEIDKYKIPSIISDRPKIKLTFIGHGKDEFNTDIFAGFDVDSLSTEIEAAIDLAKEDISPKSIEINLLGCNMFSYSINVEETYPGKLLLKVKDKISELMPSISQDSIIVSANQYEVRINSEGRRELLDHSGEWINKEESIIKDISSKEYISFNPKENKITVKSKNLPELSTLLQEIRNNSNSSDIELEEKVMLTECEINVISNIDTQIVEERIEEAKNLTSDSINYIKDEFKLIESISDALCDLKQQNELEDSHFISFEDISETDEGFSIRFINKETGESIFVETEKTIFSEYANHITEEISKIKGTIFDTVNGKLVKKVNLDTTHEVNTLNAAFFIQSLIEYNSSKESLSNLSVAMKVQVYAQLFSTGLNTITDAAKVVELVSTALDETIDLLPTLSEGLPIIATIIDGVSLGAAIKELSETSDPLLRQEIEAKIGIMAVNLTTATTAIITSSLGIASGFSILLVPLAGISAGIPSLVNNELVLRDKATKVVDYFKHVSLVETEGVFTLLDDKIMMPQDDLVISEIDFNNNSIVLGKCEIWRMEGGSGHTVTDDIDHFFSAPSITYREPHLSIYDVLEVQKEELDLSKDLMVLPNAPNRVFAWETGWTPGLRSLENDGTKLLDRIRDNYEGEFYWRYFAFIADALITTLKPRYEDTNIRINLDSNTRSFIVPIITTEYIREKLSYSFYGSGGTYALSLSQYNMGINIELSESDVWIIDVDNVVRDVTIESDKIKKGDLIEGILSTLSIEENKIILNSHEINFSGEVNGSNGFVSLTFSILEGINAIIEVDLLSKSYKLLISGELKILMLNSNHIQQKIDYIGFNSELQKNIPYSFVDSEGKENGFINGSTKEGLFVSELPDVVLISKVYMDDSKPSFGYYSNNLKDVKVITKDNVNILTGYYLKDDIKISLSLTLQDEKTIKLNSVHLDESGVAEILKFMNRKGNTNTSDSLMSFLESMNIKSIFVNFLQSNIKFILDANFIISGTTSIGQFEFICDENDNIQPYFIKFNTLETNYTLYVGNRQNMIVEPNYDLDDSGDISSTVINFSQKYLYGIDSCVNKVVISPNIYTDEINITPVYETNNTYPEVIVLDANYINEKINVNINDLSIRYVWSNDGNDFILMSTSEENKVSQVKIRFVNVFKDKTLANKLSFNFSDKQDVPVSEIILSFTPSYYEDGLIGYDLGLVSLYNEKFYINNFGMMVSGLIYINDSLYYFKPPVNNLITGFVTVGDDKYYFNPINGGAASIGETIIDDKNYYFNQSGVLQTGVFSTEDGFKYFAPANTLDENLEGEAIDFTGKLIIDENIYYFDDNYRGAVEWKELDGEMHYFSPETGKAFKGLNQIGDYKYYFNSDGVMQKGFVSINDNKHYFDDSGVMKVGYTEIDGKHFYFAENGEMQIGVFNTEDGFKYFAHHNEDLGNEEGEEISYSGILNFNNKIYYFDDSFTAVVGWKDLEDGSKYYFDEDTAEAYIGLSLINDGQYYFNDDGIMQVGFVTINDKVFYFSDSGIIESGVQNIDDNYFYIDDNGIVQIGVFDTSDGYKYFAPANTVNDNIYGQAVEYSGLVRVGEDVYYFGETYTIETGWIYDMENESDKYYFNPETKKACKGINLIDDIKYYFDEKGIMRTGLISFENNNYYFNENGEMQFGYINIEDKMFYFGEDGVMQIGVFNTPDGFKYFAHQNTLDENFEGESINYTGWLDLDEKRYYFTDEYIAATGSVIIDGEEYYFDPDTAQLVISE
# Autofluor counter – counter-screen for toxin protease inhibitors: compound fluorescence. compound autofluorescence counterscreen, microsphere flow cytometry; active compounds read high. fluorescence intensity (no concentration beside the values). actives 3.1% (n = 360,000). AID 624483; in the data active = fluorescence intensity above about 16000; inconclusive = no clear call, values can overlap the other calls
# The depositor's hits bear a star; ? = inconclusive; · = not tested or not shown. This is one part of a sample in which hits are shown more often than they occur. Rule as the data show it, unless noted: active = inhibition above about 30%; inconclusive = no clear call, values can overlap the other calls; inactive = below that.
SMILES,Anthrax LF prot,BoNT-F LC inh,BoNT-A LC inh2,TcdB GH inh,Autofluor counter
CSc1nnc(-c2nnc(SC)n2-c2ccccc2)n1-c1ccccc1,-1,0,0,·,16237*
CCOc1ccc(OCC)c(NC(=O)CSc2nc3c(c(=O)n(C)c(=O)n3C)n2CC)c1,-2,-1,0,·,19457*
CC1=C(C(=O)Nc2ccccc2)C(c2ccc(C)cc2)N=C(Nc2nc3ccccc3o2)N1 (stereo unspecified),-2,-2,-2,·,23563*
O=C(CCc1nc2cccnc2n1Cc1ccccc1)NCCc1ccc(Cl)cc1,-8,16,-1,·,4169
O=[N+]([O-])c1cccc(/C=N/n2c(COc3ccccc3)n[nH]c2=S)c1,-8,3,0,·,16172*
Cc1cc2c(cc1C)N(C(=O)CSC1=NCCS1)C(C)(C)c1ssc(=S)c1-2,-5,-6,-2,·,21080*
CC(=O)c1cc(NC(=O)c2ccc(Cl)cc2)c(=O)oc1/C=C/N(C)C,2,1,?,·,25493*
C[C@@H]1CCCCO[C@H](CN(C)S(=O)(=O)c2ccc(Cl)cc2)[C@H](C)CN([C@@H](C)CO)C(=O)c2cc(NS(C)(=O)=O)ccc2O1,·,·,·,0,·
CC(C)(C)n1nnnc1CN(Cc1ccco1)Cc1cc2cc3c(cc2[nH]c1=O)OCO3,-1,-10,0,·,2202
O=C(Nc1ccc(S(=O)(=O)NCCc2ccccc2)cc1)c1ccncc1,4,16,9,0,4361
C[C@@H]1CCCCO[C@H](CN(C)Cc2ccc(C(=O)O)cc2)[C@@H](C)CN([C@@H](C)CO)C(=O)c2cc(NC(=O)CCC(F)(F)F)ccc2O1,·,·,·,0,·
CO[C@H]1CN(C)C(=O)c2cc(NC(=O)Cc3ccccc3)ccc2OC[C@@H](C)N(C(C)=O)C[C@H]1C,·,·,·,1,·
O=C(CC1Nc2ccccc2NC1=O)Nc1cc(Cl)cc(Cl)c1 (stereo unspecified),0,-8,-6,·,22648*
COc1ccc(C2CC(c3cccc([N+](=O)[O-])c3)=NN2/C(C)=C/C(C)=O)cc1 (stereo unspecified),1,77*,-11,1,54573*
O=[N+]([O-])c1cc(-n2cnnn2)ccc1N1CCC(Cc2ccccc2)CC1,-4,-5,-1,·,16952*
COc1cccc(NC(=O)Cn2c(SCC(=O)N3CCOCC3)nc3ccccc32)c1,-5,-2,?,·,16158*
CC(C)c1ccc(/C=C/c2[nH]c(=O)[nH]c(=O)c2[N+](=O)[O-])cc1,9,37*,0,-2,3823
Cc1nn(CC(=O)Nc2ccc3c(c2)nc2n3CCOC2)c(=O)c2ccccc12,1,1,1,·,21862*
Cn1c(=O)cc(OCCCC(=O)Nc2cccc(Cl)c2)c2ccccc21,-3,1,0,1,3113
CCCCN1C(=O)C(O)=C(C(C)=O)C1c1ccccc1 (stereo unspecified),1,-10,0,·,4654
COc1ccc(OCc2nn3c(Cn4cnc5ccccc54)nnc3s2)cc1,-5,-2,-2,·,16600*
CC1CCCCN1C(=O)CSc1nc2cc3c(cc2c(=O)n1Cc1ccc2c(c1)OCO2)OCO3 (stereo unspecified),1,1,?,·,21942*
COc1cc2c(cc1OC)C(c1ccc(-c3ccccc3Cl)o1)=NCC2,0,6,7,0,20487*
O=C1CC(c2cccc(Br)c2)C2=C(COC2=O)N1 (stereo unspecified),5,0,-1,-1,4573
c1csc(-c2cnc3n2CCCC3)c1,-4,-27,-1,·,4734
SMILES,Anthrax LF prot,BoNT-F LC inh,BoNT-A LC inh2,TcdB GH inh,Autofluor counter
Cc1cccc(S(=O)(=O)N2C[C@@H](O)COC[C@H]3O[C@@H](CC(=O)N4CCN(C)CC4)CC[C@@H]32)c1,·,·,·,1,·
CC(=O)N1CC[C@@H]2[C@@H](CO)N(C)c3ccc(-c4ccccc4)cc3[C@@H]21,·,·,·,17*,·
C[C@H]1CN([C@@H](C)CO)C(=O)Cc2cc(NC(=O)Cc3cn(C)c4ccccc34)ccc2O[C@H]1CN(C)S(=O)(=O)c1ccc(F)cc1,·,·,·,-1,·
COc1ccc(C#Cc2cnc3c(c2)C(=O)N([C@H](C)CO)C[C@H](C)[C@H](CN(C)C(=O)Nc2cccc4ccccc24)O3)cc1OC,·,·,·,1,·
Cc1[nH]c2ccccc2c1/C=C(\C#N)C(=O)NC(C)c1ccccc1 (stereo unspecified),-6,3,3,·,22234*
COc1ccc(-c2cnc3c(-c4ccc(F)cc4)cnn3c2N)cc1,0,3,-1,0,3654
O=C(C[C@@H]1CC[C@H](NC(=O)c2ccc3c(c2)OCO3)[C@H](CO)O1)NC1Cc2ccccc2C1,·,·,·,0,·
Cc1cc(NC(=O)c2ccccc2Cl)ccc1NC(=O)c1ccccc1Cl,-10,-6,1,1,3900
O=C(CSc1ncn(-c2ccccc2)n1)Nc1nc2c(s1)CCCC2,-1,-2,0,·,10119
CCOC(=O)Cn1c(CN(Cc2ccccc2)Cc2ccccc2)nc2c1c(=O)n(C)c(=O)n2C,-9,4,3,·,20766*
Cn1c(Sc2ccc([N+](=O)[O-])cc2C(F)(F)F)nnc1-c1ccccc1,0,9,0,·,3769
O=C(Nc1cccnc1)Nc1ccc(F)c(Cl)c1,-1,0,?,·,23140*
Cc1ccc(SCc2nc3ccccc3[nH]2)cc1,3,3,4,·,20672*
COc1ccc(CCNC2CC(=O)N(C)C2=O)cc1OC (stereo unspecified),-2,-2,-2,·,24224*
COCCSc1ccccc1C(=O)N1CCCC1,4,-2,0,·,5921
COc1ccc(N=c2oc3c(OC)cccc3cc2C(=O)NCc2ccco2)c(OC)c1,-11,2,3,·,21143*
CC(NC(=O)COC(=O)Cc1ccsc1)C1CC2CCC1C2 (stereo unspecified),-2,-4,-3,·,24292*
COc1ccc(-n2c(=S)[nH]c3cc(C(=O)NCc4ccco4)ccc3c2=O)cc1OC,1,?,0,1,4604
COC(=O)[C@H](Cc1ccccc1)N(C)S(=O)(=O)c1cccc(S(=O)(=O)N(C)[C@@H](Cc2ccccc2)C(=O)OC)c1,-8,-2,0,2,2787
COCC(=O)Nc1ccc2c(c1)OC[C@H](C)N(CC1CCCCC1)C[C@H](C)[C@H](OC)CN(C)C2=O,·,·,·,1,·
O=C(NCC1CC1)[C@H]1[C@H](CO)[C@H]2Cn3c(ccc(-c4ccccc4)c3=O)[C@@H]1N2C(=O)C1CC1,·,·,·,0,·
CCNC(=O)Nc1ccc2c(c1)C(=O)N(C)[C@@H]1CC[C@H](CC(=O)N[C@@H](C)c3ccccc3)O[C@@H]1CO2,·,·,·,-1,·
O=C(c1cccc(S(=O)(=O)N2CCCC2)c1)N1CCN(c2ccccc2)CC1,-1,-2,-2,·,21121*
CCOc1ccc(N2C(=O)Cc3ccccc3C2=O)cc1,1,6,2,1,4047
CCOC(=O)c1cccc(NC(=O)CCNS(=O)(=O)c2cccc3nonc23)c1,1,-1,0,16*,5109
O=C1c2ccccc2C(=O)N1CCc1nc(-c2ccncc2)no1,-8,2,2,·,19470*
CC1CCCC(NC(=O)COC(=O)Cc2ccccc2)C1C (stereo unspecified),-20,8,7,·,17041*
COc1ccc2c3c(n(C)c2c1)[C@@H](CO)N(Cc1nccs1)CC31CN(C(=O)CN(C)C)C1,·,·,·,0,·

# Screening data: PubChem, several laboratories
